These results are taken from PubChem BioAssay (NCI).

Structures are written as SMILES. Compounds without any hit were thinned out: in the full panel of roughly 79,000, 15% have a hit. Unmarked numbers belong to inactive results. Calls of active or inactive are those of the source. Rule as the data show it: active = growth inhibition above about 70%; inactive = the rest. Where a SMILES comes first, the peptide text is derived from it. [ ]: non-standard residue; d: D form. Nva = CCC[CH](N)C(=O)O

Assay [1] is described as follows: NCI Yeast Anticancer Drug Screen. Data for the rad50 strain (AID 155).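 Also: 0% = growth of vehicle-only cultures of the same strain.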 As to conditions: S. cerevisiae rad50 strain growth inhibition, stronger effect = higher value. Put shortly:
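A DNA repair-deficient yeast mutant serves as the test organism; compound-induced growth inhibition is calculated against vehicle-treated cells.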

Assay [2] is described as follows: NCI Yeast Anticancer Drug Screen. Data for the mec2-1 strain (AID 157). As to conditions: S. cerevisiae mec2-1 strain, stronger effect = higher value. Put shortly: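 Yeast mec2-1 mutant treated with compound. Readout: growth inhibition vs vehicle controls.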
Assay [3] is described as follows: NCI Yeast Anticancer Drug Screen. Data for the sgs1 mgt1 strain (AID 161).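 Also: 0% = growth of cultures given vehicle only.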 As to conditions: S. cerevisiae sgs1 mgt1 strain, stronger effect = higher value. Put shortly:
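Read-out: growth inhibition vs vehicle controls. Cells: mutant yeast strain deficient in DNA damage repair.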

Assay [4] can be described thus: NCI Yeast Anticancer Drug Screen. Data for the cln2 rad14 strain (AID 165).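 Also: 0% = growth equal to vehicle treated cultures.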 The conditions noted are these: S. cerevisiae cln2 rad14 strain, stronger effect = higher value. In outline:
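cln2 rad14 yeast strain; compound exposure; growth inhibition read vs vehicle controls.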

Assay [5] can be described thus: NCI Yeast Anticancer Drug Screen. Data for the bub3 strain (AID 167). The conditions noted are these: S. cerevisiae bub3 mutant strain, stronger effect = higher value. Put shortly:
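Inhibition values come from growth of compound-treated mutant yeast normalised to vehicle-treated controls.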

Assay [6] can be described thus: NCI Yeast Anticancer Drug Screen. Data for the mlh1 rad18 strain (AID 175). As to conditions: S. cerevisiae mlh1 rad18 strain growth inhibition, stronger effect = higher value. In outline:
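Yeast w/ defined DNA-repair lesions; compound exposure; growth vs vehicle controls → % inhibition.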

Setting [7] is: at 5.0 µM (retest, dose inferred, filed as 0.5).
Setting [8] is: at 50.0 µM (retest, dose inferred, filed as 5.0).

`C[n+]1c(/C=C/c2ccccc2Cl)ccc2ccccc21`: the growth inhibition is -3% in assay [1] (setting [7]); 37% in assay [1] (setting [8]); 98.7% (active) in assay [1] (at 50.0 µM); 2% in assay [2] (setting [7]); 80% (active) in assay [2] (setting [8]); 99% (active) in assay [2] (at 50.0 µM). Besides, the growth inhibition in assay [3] (setting [7]) was -8%; in assay [3] (setting [8]) it was 35%; in assay [3] (at 50.0 µM), 99.2% (active); in assay [4] (setting [7]), 0%; in assay [4] (setting [8]), 34%; in assay [4] (at 50.0 µM), 98.5% (active). Also, the growth inhibition in assay [5] (setting [7]) is -5%; in assay [5] (setting [8]), 33%; in assay [5] (at 50.0 µM) it was 98.8% (active); in assay [6] (setting [7]) it was -8%; in assay [6] (setting [8]) it was 48%; in assay [6] (at 50.0 µM), 98.8% (active).

On to `O=C1CCCCCCC2=C1C(Sc1ccccc1)CC2` (configuration not stated), for which the growth inhibition in assay [1] (setting [7]) is -27%; in assay [1] (setting [8]), 34%; in assay [1] (at 50.0 µM), 78.8% (active); in assay [2] (setting [7]), -6%; in assay [2] (setting [8]), 25%; in assay [2] (at 50.0 µM), 52.4%. The growth inhibition is -16% in assay [3] (setting [7]); 35% in assay [3] (setting [8]); 75.2% (active) in assay [3] (at 50.0 µM); 13% in assay [4] (setting [7]); 28% in assay [4] (setting [8]); 45.6% in assay [4] (at 50.0 µM). Further, the growth inhibition in assay [5] (setting [7]) was 3%; in assay [5] (setting [8]), 69%; in assay [5] (at 50.0 µM) it was 60.1%; in assay [6] (setting [7]) it was -13%; in assay [6] (setting [8]) it was 80% (active); in assay [6] (at 50.0 µM) it was 54.1%.

As to `CCOC1(OCC)C(C)C(c2ccccc2)C(c2ccccc2)C1C` (configuration not stated), the growth inhibition in assay [1] (setting [7]) is -3%; in assay [1] (setting [8]), -1%; in assay [1] (at 50.0 µM) it was 79.3% (active); in assay [2] (setting [7]), -6%; in assay [2] (setting [8]) it was -4%; in assay [2] (at 50.0 µM), 98.8% (active). Besides, the growth inhibition in assay [3] (setting [7]) is -8%; in assay [3] (setting [8]) it was 13%; in assay [3] (at 50.0 µM), 8.1%; in assay [4] (setting [7]) it was -4%; in assay [4] (setting [8]), -2%; in assay [4] (at 50.0 µM), 98.5% (active). Further, the growth inhibition in assay [5] (setting [7]) was -8%; in assay [5] (setting [8]) it was -5%; in assay [5] (at 50.0 µM), 99% (active); in assay [6] (setting [7]) it was -9%; in assay [6] (setting [8]), 9%; in assay [6] (at 50.0 µM) it was 98.7% (active).

On to `C/C=C/C=C\C1OC(O)([C@H](CC)C(=O)NC/C=C/C=C(\C)[C@H](OC)C(C)C2OC(\C=C/C=C/C=C(\C)C(=O)c3c(O)ccn(C)c3=O)[C@H](O)[C@@H]2O)C(O)C(O)C1(C)C` (some centres not stated), for which the growth inhibition in assay [1] (setting [7]) was -23%; in assay [1] (setting [8]), -46%; in assay [1] (at 50.0 µM) it was 35.5%; in assay [2] (setting [7]), -26%; in assay [2] (setting [8]), -18%; in assay [2] (at 50.0 µM), 9.5%. Further, the growth inhibition in assay [3] (setting [7]) is -13%; in assay [3] (setting [8]), 34%; in assay [3] (at 50.0 µM), 80.5% (active); in assay [4] (setting [7]), -14%; in assay [4] (setting [8]) it was 35%; in assay [4] (at 50.0 µM), 26.9%. Also, the growth inhibition in assay [5] (setting [7]) was -42%; in assay [5] (setting [8]), -26%; in assay [5] (at 50.0 µM) it was 26.1%; in assay [6] (setting [7]), -41%; in assay [6] (setting [8]) it was -62%; in assay [6] (at 50.0 µM), 17%.

`O=C1C=C(c2ccccc2)OC1(Nc1ccccc1)c1ccccc1` (configuration not stated): the growth inhibition was 4% in assay [1] (setting [7]); 60% in assay [1] (setting [8]); 71.7% (active) in assay [1] (at 50.0 µM); 4% in assay [2] (setting [7]); 65% in assay [2] (setting [8]); 56.6% in assay [2] (at 50.0 µM). Moreover, the growth inhibition in assay [3] (setting [7]) is 2%; in assay [3] (setting [8]), 62%; in assay [3] (at 50.0 µM), 76.4% (active); in assay [4] (setting [7]) it was 9%; in assay [4] (setting [8]), 53%; in assay [4] (at 50.0 µM), 45.2%. Moreover, the growth inhibition in assay [5] (setting [7]) is 11%; in assay [5] (setting [8]), 62%; in assay [5] (at 50.0 µM), 72.8% (active); in assay [6] (setting [7]), 9%; in assay [6] (setting [8]), 67%; in assay [6] (at 50.0 µM), 59.9%.

`Cc1cccc(NC(=O)c2cc3cc(N=Nc4ccccc4Cl)ccc3oc2=O)c1`: the growth inhibition in assay [1] (setting [7]) is 6%; in assay [1] (setting [8]), 6%; in assay [1] (at 50.0 µM) it was 78.5% (active); in assay [2] (setting [7]) it was -2%; in assay [2] (setting [8]), -2%; in assay [2] (at 50.0 µM) it was 70% (active). Moreover, the growth inhibition in assay [3] (setting [7]) was 22%; in assay [3] (setting [8]), 22%; in assay [3] (at 50.0 µM) it was 75.4% (active); in assay [4] (setting [7]), 3%; in assay [4] (setting [8]), 3%; in assay [4] (at 50.0 µM), 35%. The growth inhibition in assay [5] (setting [7]) was 6%; in assay [5] (setting [8]) it was 6%; in assay [5] (at 50.0 µM), 78.3% (active); in assay [6] (setting [7]), 7%; in assay [6] (setting [8]) it was 7%; in assay [6] (at 50.0 µM), 70.7% (active).

With `CCCCCCCCCCCCCC1OC(=O)C(C)=C1C(=O)O` (configuration not stated), the growth inhibition was -10% in assay [1] (setting [7]); 50% in assay [1] (setting [8]); 72.6% (active) in assay [1] (at 50.0 µM); -7% in assay [2] (setting [7]); 73% (active) in assay [2] (setting [8]); 26.9% in assay [2] (at 50.0 µM). Further, the growth inhibition is -2% in assay [3] (setting [7]); 60% in assay [3] (setting [8]); 47.5% in assay [3] (at 50.0 µM); -65% in assay [4] (setting [7]); 59% in assay [4] (setting [8]); 10.6% in assay [4] (at 50.0 µM). The growth inhibition is -17% in assay [5] (setting [7]); -25% in assay [5] (setting [8]); 27.4% in assay [5] (at 50.0 µM); -10% in assay [6] (setting [7]); 74% (active) in assay [6] (setting [8]); 61.9% in assay [6] (at 50.0 µM).

With `Oc1ccc(O)c2c(O)c3ccccc3c(O)c12`, the growth inhibition in assay [1] (setting [7]) is 24%; in assay [1] (setting [8]), 86% (active); in assay [1] (at 50.0 µM), 76.7% (active); in assay [2] (setting [7]) it was 15%; in assay [2] (setting [8]) it was 77% (active); in assay [2] (at 50.0 µM) it was 50.4%. For the same compound, the growth inhibition is 10% in assay [3] (setting [7]); 85% (active) in assay [3] (setting [8]); 80.5% (active) in assay [3] (at 50.0 µM); 15% in assay [4] (setting [7]); 58% in assay [4] (setting [8]); 30.9% in assay [4] (at 50.0 µM). The growth inhibition was 3% in assay [5] (setting [7]); 82% (active) in assay [5] (setting [8]); 65.7% in assay [5] (at 50.0 µM); 20% in assay [6] (setting [7]); 94% (active) in assay [6] (setting [8]); 78.9% (active) in assay [6] (at 50.0 µM).

With `CCCC(N)C(=O)NC(C(=O)O)C(C)C` (configuration not stated) (H-[Nva]-Val-OH; configuration not given here), the growth inhibition was -2% in assay [1] (setting [7]); -11% in assay [1] (setting [8]); 38.1% in assay [1] (at 50.0 µM); -2% in assay [2] (setting [7]); -3% in assay [2] (setting [8]); 51.9% in assay [2] (at 50.0 µM). Besides, the growth inhibition in assay [3] (setting [7]) was 1%; in assay [3] (setting [8]), -5%; in assay [3] (at 50.0 µM) it was 17.1%; in assay [4] (setting [7]), 1%; in assay [4] (setting [8]) it was -5%; in assay [4] (at 50.0 µM) it was 86% (active). The growth inhibition was 2% in assay [5] (setting [7]); -3% in assay [5] (setting [8]); 62% in assay [5] (at 50.0 µM); -2% in assay [6] (setting [7]); -9% in assay [6] (setting [8]); 8.4% in assay [6] (at 50.0 µM).
